This is a sample that favours compounds with a hit; in the whole collection about 10% have one here.
HEK cytotox = Cytotoxic Profiling in HEK 293 Cell Line of Diverse Libraries Using Quantitative High-Throughput Screening | HEK 293 viability, ATP luminescence (CellTiter-Glo), 48-72 h | Potency, µM (doses to about 115 µM), without a hit: top-dose activity change, negative = cytotoxicity, actives largely listed as inhibitors | 6.6% of 94,000 active; further: nearly all actives have a fitted effect of over 60% in size
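HEK 293 seeded at 250 cells/well receive compound via pintool. After 48 or 72 hr at 37 degree Celsius, 5% CO2 and 95% humidity, CellTiter-Glo is dispensed and luminescence read following 10 min at room temperature.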
hNpr1 antagonist = Natriuretic polypeptide receptor (hNpr1) antagonism - Primary qHTS; Potency, µM (doses to about 46.3 µM), for inactives: at the top dose activity change, negative = inhibition, usual class: inhibitors; 1.6% of 76,000 active; HEK293 hNpr1 GloSensor cGMP, ANP-stimulated luminescence; AID 1347048, 2019; calls by dose curve; further: nearly all actives have a fitted effect of over 60% in size
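HEK293 cells stably expressing human Npr1 and cGMP GloSensor pGS-40F, loaded 2 h with 2% GloSensor reagent, given compound 30 min at room temperature. Luminescence read before and 20 min after 0.1 nM hNppA.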
3T3 cytotox = Cytotoxic Profiling in NIH 3T3 Cell Line of Diverse Libraries Using Quantitative High-Throughput Screening. Potency, µM (series often up to 96.7 µM), for inactives: at the highest dose activity change, negative = cytotoxicity, usual class: inhibitors. 4.3% of 94,000 active. AID 1345082, 2018. NIH 3T3 viability, CellTiter-Glo ATP luminescence, 48-72 h; further: nearly all actives have a fitted effect of over 55% in size
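NIH 3T3 cells at 400 cells/well received 23 nL of compound by pintool and were incubated 48 or 72 h at 37 °C. Viability was read as ATP-coupled CellTiter-Glo luminescence.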
GPT2 inh = Primary qHTS assay for inhibitors of Glutamate pyruvate transaminase 2 (GPT2). 0.25% of 100,000 active. Alanine aminotransferase 2 (Homo sapiens), Q8TD30. Potency, µM (highest dose often 57.7 µM), for inactives: at the top dose activity change, negative = inhibition, hits mostly inhibitors. Recombinant GPT2, coupled pyruvate oxidase/HRP Amplex Red fluorescence; further: nearly all actives have a fitted effect of over 60% in size
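Fluorescence read-out: pyruvate from GPT2 turnover coupled to pyruvate oxidase, HRP and Amplex Red (0.2mM ThPP, 0.2U/mL PO and HRP, 50uM Amplex final). Substrates 250uM a-KG, 2mM L-alanine; enzyme 10ng/uL; 30 min RT.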
Luciferase inh = Firefly luciferase inhibition profiling of diverse chemical library using quantitative high-throughput screening | Luciferin 4-monooxygenase (Photinus pyralis), P08659 | Potency, µM (highest dose often 115 µM), usual class: inhibitors | 2.5% of 76,000 active | purified P. pyralis luciferase, luminescence, biochemical; further: nearly all actives have a fitted effect of over 65% in size
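Cell-free enzyme assay, 10nM P. pyralis luciferase, luciferin and ATP each at 10uM. Inhibition profiled over a 6-point titration, read as luminescence.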
Numbers without * were called inactive; i = inactive; ? = inconclusive; . = not tested or not shown; [ ] = another dose, or the depositor's remark. Unless noted, the call rests on the fitted dose curve; in most records, active means well fitted curve in the direction sought with a large enough effect; inconclusive means small, poorly fitted or top-dose-only effect, or another doubt; inactive means no such curve, though single readings can be large; an effect the other way counts as inactive or inconclusive. On the % scale 0 is the no-effect control and ±100 the full control effect; potency means the concentration at half of the fitted maximal effect.

SMILES | HEK cytotox | hNpr1 antagonist | 3T3 cytotox | GPT2 inh | Luciferase inh
CCc1cccc2c(C(CC(=O)NCc3ccc(F)cc3)c3cccc(OC)c3OC)c[nH]c12 (stereo not given) | ? | 0% | ? | 5% | i
COc1ccc(Nc2ccnc(N3CCC(N[S+](=O)([O-])c4ccc(C)cc4)CC3)n2)cc1 | 28µM* | . | 25µM* | i | .
Cc1ccc(C2Cn3nnc(C(=O)N4CCC(C(=O)NC(C)C)CC4)c3CO2)cc1 (stereo not given) | -2% | -10% | i | 3% | 20µM*
Cc1ccccc1Cn1cc(-c2ccncc2)cc1C(=O)NCc1ccncc1 | ? | -10% | ? | -7% | i
COC(=O)CNC(=O)c1nc(-c2cc(Cl)cc(Cl)c2)c2ccccn12 | 35µM* | -25% | -15% | -11% | i
CCOC(=O)C1(Cc2ccccc2)CCCN(C(=O)c2ccccc2SC)C1 (stereo not given) | 45µM* | -9% | ? | i | ?
CCCCCNC(=O)C1CCCN1Cc1ccc(-c2cccc(OC)c2)cc1 (stereo not given) | 22µM* | . | 40µM* | -22% | .
CCCCCNC(=O)c1ccc(CN2C(=O)NC3(CCS(=O)(=O)CC3)C2=O)cc1 | -2% | -5% | -14% | i | i
CC(C)c1cccc(NC(=O)c2cc3n(n2)CC(c2ccc(Cl)cc2)OC3)c1 (stereo not given) | ? | -3% | -29% | i | i
CC(=O)N1CCN(C(=O)C[C@@H]2CCNC[C@@H]2Cc2cc(-c3ccccc3)on2)CC1 | -6%[172 µM] | -20%[70.6 µM] | 0%[138 µM] | i | i
CCc1ccc(NC(=O)c2cc3n(n2)CC(c2ccc4c(c2)OCO4)OC3)cc1 (stereo not given) | 32µM* | 11µM* | ? | i | ?
O=C(C1CCN(c2nccc(Nc3ccccc3Cl)n2)CC1)N1CCC(Cc2ccccc2)CC1 | 25µM* | . | ? | -11% | .
CC1(CNc2ccccc2)COc2ccc(C(=O)NCc3ccc(F)cc3)cc2N1 (stereo not given) | 71µM* | -19%[70.6 µM] | 45µM* | 0%[88.5 µM] | i
COc1cccc(-c2ccc(CN3CCCC(NC(=O)c4ccccn4)C3)cc2)c1 (stereo not given) | 25µM* | . | ? | -12% | .
O=C1Nc2ccccc2CN(Cc2ccc(F)cc2)C12CCNCC2 | 40µM* | . | ? | 3% | .
COc1ccc(-c2noc(-c3cccn3CC(=O)Nc3cccc(C#N)c3)n2)cc1F | ? | 0% | -19% | i | i
CNC(=O)C1(N2CCC[C@H]2C(=O)N2CCCCCC2)COC1 | i | -2%[70.6 µM] | 0%[138 µM] | 4%[88.5 µM] | i
CN1C(=O)C2(CCN(C(=O)CCC3CCCCC3)CC2)c2ccccc21 | 45µM* | -4% | ? | ? | i
COc1ccccc1NC(=O)Cn1c(=O)n(-c2ccc(F)cc2)c(=O)c2c1cc(C)n2C | 45µM* | -9% | 32µM* | -7% | i
CS(=O)(=O)N1CCC(Cc2ccc(CN3CCCCC3)cc2)CC1 | ? | . | ? | 0% | .
O=C(NC1CCN(c2cc(-c3ccc(Cl)cc3)[nH]n2)C1)c1ccc(F)c(F)c1 (stereo not given) | ? | -15% | ? | -20% | i
Cc1ccc(OCC(=O)N2CCOc3ccc(CN4CCOCC4)cc3C2)cc1 | -28% | . | -30% | -6% | .
CCc1ccc(NC(=O)Cn2c(N(C)Cc3ccccc3)nc(C)cc2=O)cc1 | 35µM* | ? | ? | i | i

Source: PubChem BioAssay (National Center for Advancing Translational Sciences (NCATS))
